Read-out in test [1]: Cyclin D1 (CCND1), CCND1 (gene 595)
The test can be described thus: LTEA_HepaRG_CCND1: Life Technologies and Expression Analysis (LTEA) Assay for Cyclin D1 (CCND1) using HepaRG (AID 2283451).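 For AC50: differentiated human HepaRG liver cells in serum-free induction medium; TaqMan qRT-PCR transcript level normalised to ACTB GAPDH and POLR2A housekeeping genes.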 To be noted: mRNA level, 48 h; actives raise or lower the signal. Put shortly:
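HepaRG plated 48 h, medium switched to serum-free induction medium, chemicals added in duplicate (top 100 uM, half-log steps, 0.5% DMSO) for 48 h, cells lysed, RNA measured by TaqMan qRT-PCR.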

Read-out in test [2]: flavin-containing dimethylaniline monooxygenases 3 (FMO3), FMO3 (gene 2328)
The test can be described thus: LTEA_HepaRG_FMO3: Life Technologies and Expression Analysis (LTEA) Assay for flavin-containing dimethylaniline monooxygenases 3 (FMO3) using HepaRG (AID 2283453).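 For AC50: differentiated human HepaRG liver cells in serum-free induction medium.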 To be noted: mRNA level, 48 h; actives raise or lower the signal. Put shortly: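 FMO3 transcript quantified by TaqMan qRT-PCR against three housekeeping genes after 48 h chemical exposure of HepaRG cells. Eight-point half-log series, top 100 uM, 0.5% DMSO vehicle; phenobarbital 1mM induction control; up- or down-regulation fitted.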

Read-out in test [3]: Cytochrome P450 (CYP1A1), CYP1A1 (gene 1543)
The test can be described thus: LTEA_HepaRG_CYP1A1: Life Technologies and Expression Analysis (LTEA) Assay for Cytochrome P450 (CYP1A1) using HepaRG (AID 2283454). To be noted: mRNA level, 48 h; actives raise or lower the signal. Put shortly:
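HepaRG, 48 h post-plating switched to serum-free induction medium; 8-pt conc-response (top 100 uM, half-log, 0.5% DMSO), duplicates, 48 h. Lysis in RLT, TaqMan qRT-PCR for CYP1A1; gain or loss vs DMSO.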

Read-out in test [4]: CFLAR gene, CFLAR (gene 8837)
The test can be described thus: LTEA_HepaRG_CFLAR: Life Technologies and Expression Analysis (LTEA) Assay for CFLAR gene using HepaRG (AID 2283455). To be noted: mRNA level, 48 h; actives raise or lower the signal. A digest of the protocol:
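Transcript level by qRT-PCR (normalized to ACTB, GAPDH and POLR2A) after 48 h chemical exposure of HepaRG cells, top concentration 100 uM with half-log steps, 0.5% DMSO vehicle, duplicates; fitted bidirectionally against DMSO baseline.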

Read-out in test [5]: Forkhead box O1 (FOXO1), FOXO1 (gene 2308)
Put plainly: LTEA_HepaRG_FOXO1: Life Technologies and Expression Analysis (LTEA) Assay for Forkhead box O1 (FOXO1) using HepaRG (AID 2283456). To be noted: mRNA level, 48 h; actives raise or lower the signal. Put shortly: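 FOXO1 transcript quantified by qRT-PCR after 48 h chemical exposure (top 100 uM, half-log steps, 0.5% DMSO) of HepaRG cells, housekeeping-normalized (ACTB/GAPDH/POLR2A). Changes fitted in both directions relative to vehicle.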

Read-out in test [6]: growth arrest and DNA damage 45 (GADD45A), GADD45A (gene 1647)
The test can be described thus: LTEA_HepaRG_GADD45A: Life Technologies and Expression Analysis (LTEA) Assay for growth arrest and DNA damage 45 (GADD45A) using HepaRG (AID 2283458). As to conditions: mRNA level, 48 h; actives raise or lower the signal. A digest of the protocol: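 Transcript induction or loss, quantified by TaqMan qRT-PCR against three housekeeping genes, is the read-out. HepaRG cells received chemicals for 48 h across eight half-log concentrations from 100 uM in 0.5% DMSO; gain and loss fitted relative to DMSO.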

Read-out in test [7]: Forkhead box O3 (FOXO3), FOXO3 (gene 2309)
The test can be described thus: LTEA_HepaRG_FOXO3: Life Technologies and Expression Analysis (LTEA) Assay for Forkhead box O3 (FOXO3) using HepaRG (AID 2283459). As to conditions: mRNA level, 48 h; actives raise or lower the signal. A digest of the protocol: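 FOXO3 transcript measured by qRT-PCR (normalized to ACTB, GAPDH, POLR2A) after 48 h exposure of HepaRG cells in serum-free induction medium. Duplicates, eight half-log concentrations up to 100 uM, 0.5% DMSO; gain or loss fitted against DMSO.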

Read-out in test [8]: ABC Transporter (ABCC3), ABCC3 (gene 8714)
Put plainly: LTEA_HepaRG_ABCC3: Life Technologies and Expression Analysis (LTEA) Assay for ABC Transporter (ABCC3) using HepaRG (AID 2283462). As to conditions: mRNA level, 48 h; actives raise or lower the signal. Put shortly:
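Human HepaRG, 48 h dosing, 8-pt half-log series from 100 uM, 0.5% DMSO vehicle, duplicates. ABCC3 mRNA by TaqMan qRT-PCR, housekeeping-normalized; bidirectional curve fit vs DMSO.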

Read-out in test [9]: ABC Transporter (ABCB11), ABCB11 (gene 8647)
The test can be described thus: LTEA_HepaRG_ABCB11: Life Technologies and Expression Analysis (LTEA) Assay for ABC Transporter (ABCB11) using HepaRG (AID 2283463). To be noted: mRNA level, 48 h; actives raise or lower the signal. A digest of the protocol:
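ABCB11 transcript levels quantified by TaqMan qRT-PCR against three housekeeping genes after 48 h chemical exposure of HepaRG cultures. Concentrations up to 100 uM in half-log steps, 0.5% DMSO vehicle; both induction and suppression scored.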

Read-out in test [10]: ABC Transporter (ABCC2), ABCC2 (gene 1244)
Put plainly: LTEA_HepaRG_ABCC2: Life Technologies and Expression Analysis (LTEA) Assay for ABC Transporter (ABCC2) using HepaRG (AID 2283464). To be noted: mRNA level, 48 h; actives raise or lower the signal. A digest of the protocol: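 HepaRG, 48 h post-plating; serum-free induction medium; cpd 8-pt, 100 uM top, half-log, 0.5% DMSO, duplicate, 48 h. Readout: ABCC2 mRNA by qRT-PCR, norm. ACTB/GAPDH/POLR2A. Bidirectional fit vs DMSO baseline.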

Read-out in test [11]: Broad substrate specificity ATP-binding cassette transporter ABCG2 (Homo sapiens) (UniProt Q9UNQ0)
Put plainly: LTEA_HepaRG_ABCG2: Life Technologies and Expression Analysis (LTEA) Assay for ABC Transporter (ABCG2) using HepaRG (AID 2283465). As to conditions: mRNA level, 48 h; actives raise or lower the signal. A digest of the protocol:
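ABCG2 transcript was quantified by TaqMan qRT-PCR against three housekeeping genes in HepaRG cells. Cells were treated in duplicate for 48 h across an 8-point half-log series up to 100 uM, with 0.5% DMSO vehicle. Gain or loss versus DMSO was fit.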

Read-out in test [12]: ATP-citrate lyase (ACLY), ACLY (gene 47)
The test can be described thus: LTEA_HepaRG_ACLY: Life Technologies and Expression Analysis (LTEA) Assay for ATP-citrate lyase (ACLY) using HepaRG (AID 2283466). As to conditions: mRNA level, 48 h; actives raise or lower the signal. Put shortly: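 ACLY mRNA quantified by qRT-PCR on Fluidigm arrays against three housekeeping genes, after 48 h chemical treatment of HepaRG cells (top concentration 100 uM, half-log steps, 0.5% DMSO vehicle). Up- or down-regulation fitted relative to DMSO.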

Read-out in test [13]: Peroxisomal acyl-coenzyme A oxidase 1 (ACOX1) gene, ACOX1 (gene 51)
Put plainly: LTEA_HepaRG_ACOX1: Life Technologies and Expression Analysis (LTEA) Assay for Peroxisomal acyl-coenzyme A oxidase 1 (ACOX1) gene using HepaRG (AID 2283467). To be noted: mRNA level, 48 h; actives raise or lower the signal. Put shortly:
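ACOX1 transcript levels were quantified by TaqMan qRT-PCR against three housekeeping genes after 48 h chemical exposure of differentiated human HepaRG cells. Exposure used eight half-log steps topping at 100 uM, 0.5% DMSO vehicle, in duplicate. Bidirectional curve fits were made relative to DMSO.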

Read-out in test [14]: Alkaline Phosphatase, Placental (ALPP) gene, ALPP (gene 250)
Put plainly: LTEA_HepaRG_ALPP: Life Technologies and Expression Analysis (LTEA) Assay for Alkaline Phosphatase, Placental (ALPP) gene using HepaRG (AID 2283468). To be noted: mRNA level, 48 h; actives raise or lower the signal. A digest of the protocol:
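HepaRG, 48 h plating then 48 h dosing, serum-free induction medium, 0.5% DMSO. 8 conc, half-log, max 100 uM, duplicates. Endpoint: ALPP transcript by qRT-PCR, housekeeping-normalized; gain or loss fitted vs DMSO.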

Read-out in test [15]: Bcl-2 (BAD) gene, BAD (gene 572)
The test can be described thus: LTEA_HepaRG_BAD: Life Technologies and Expression Analysis (LTEA) Assay for Bcl-2 (BAD) gene using HepaRG (AID 2283469). As to conditions: mRNA level, 48 h; actives raise or lower the signal. Put shortly:
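Read-out: qRT-PCR of BAD mRNA, normalized to three housekeeping genes. Human HepaRG cultures got 48 h chemical exposure in 0.5% DMSO, duplicate eight-point half-log series topping at 100 uM. Gain or loss of signal fitted versus DMSO vehicle.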

Read-out in test [16]: catalase (CAT), CAT (gene 847)
Put plainly: LTEA_HepaRG_CAT: Life Technologies and Expression Analysis (LTEA) Assay for catalase (CAT) using HepaRG (AID 2283452). To be noted: mRNA level, 48 h; actives raise or lower the signal. Put shortly: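 Expression of CAT was quantified by TaqMan qRT-PCR with ACTB/GAPDH/POLR2A normalization after 48 h chemical exposure of HepaRG. Eight-point half-log series, top 100 uM, in 0.5% DMSO; gain or loss fitted against vehicle.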

A short description of test [17]: CEETOX_H295R_TESTO: CeeTox H295R High-throughput Steroidogenesis Assay for Testosterone (TESTO) (AID 2283457). As to conditions: actives raise or lower the signal. Put shortly: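 H295R, passage ≤10, 48 h dosing; media extracted with MTBE → HPLC-MS/MS for testosterone; 7-pt standard curve sets LLOQ/ULOQ; bidirectional fit vs DMSO; MTT viability same wells.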
Read-out in test [18]: ABC Transporter (ABCB1), ABCB1 (gene 5243)
Put plainly: LTEA_HepaRG_ABCB1: Life Technologies and Expression Analysis (LTEA) Assay for ABC Transporter (ABCB1) using HepaRG (AID 2283460). To be noted: mRNA level, 48 h; actives raise or lower the signal. Put shortly:
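ABCB1 transcript level measured by TaqMan qRT-PCR against three housekeeping genes after 48 h chemical exposure of differentiated HepaRG cells. Top concentration 100 uM, half-log steps, eight points, 0.5% DMSO vehicle; bidirectional fit relative to DMSO.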

Read-out in test [19]: growth arrest and DNA damage 45 (GADD45B), GADD45B (gene 4616)
The test can be described thus: LTEA_HepaRG_GADD45B: Life Technologies and Expression Analysis (LTEA) Assay for growth arrest and DNA damage 45 (GADD45B) using HepaRG (AID 2283461). As to conditions: mRNA level, 48 h; actives raise or lower the signal. Put shortly: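 HepaRG, ~100,000 cells/well, 48 h plating; serum-free induction medium; cpd 100 uM top, half-log x8, 0.5% DMSO, duplicate, 48 h; lysis in RLT, RNA isolation, qRT-PCR; norm ACTB/GAPDH/POLR2A; bidirectional fit vs DMSO.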

Consider four molecules from PubChem BioAssay (EPA / NIEHS).

Usually AC50 stands for the concentration at which the activity in the assay is half-maximal.

Each structure is given as a SMILES string. Active and inactive are the calls of the source. Rule for the calls: active = hit-call score of the fitted dose curve at least 0.9, where 1 is the maximum; inactive = score below 0.9.

Broad substrate specificity ATP-binding cassette transporter ABCG2 (Homo sapiens), sequence (Q9UNQ0 whole entry, looked up): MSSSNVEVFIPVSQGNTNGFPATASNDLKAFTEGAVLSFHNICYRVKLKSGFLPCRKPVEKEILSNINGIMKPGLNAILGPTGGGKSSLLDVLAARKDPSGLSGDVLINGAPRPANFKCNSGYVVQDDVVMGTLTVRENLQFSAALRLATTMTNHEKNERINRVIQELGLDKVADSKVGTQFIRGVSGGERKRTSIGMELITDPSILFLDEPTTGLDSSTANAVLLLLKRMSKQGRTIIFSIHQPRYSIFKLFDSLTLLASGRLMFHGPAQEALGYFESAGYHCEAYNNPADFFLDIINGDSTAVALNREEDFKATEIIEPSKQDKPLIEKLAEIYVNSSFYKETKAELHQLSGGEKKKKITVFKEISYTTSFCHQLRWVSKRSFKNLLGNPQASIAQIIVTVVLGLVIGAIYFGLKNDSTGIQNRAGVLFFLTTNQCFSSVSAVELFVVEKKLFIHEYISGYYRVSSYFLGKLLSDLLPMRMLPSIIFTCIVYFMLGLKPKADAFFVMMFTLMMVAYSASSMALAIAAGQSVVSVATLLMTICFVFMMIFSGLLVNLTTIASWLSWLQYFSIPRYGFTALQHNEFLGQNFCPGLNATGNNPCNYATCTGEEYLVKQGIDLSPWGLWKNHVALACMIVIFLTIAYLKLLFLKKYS

On to `CC(C)=CC1C(C(=O)OCc2coc(Cc3ccccc3)c2)C1(C)C` (configuration not stated), for which the call in [1], in test [2], in test [4], in test [5], in test [6] and in test [7] was inactive. Also, the molecule was classed as inactive in test [8], in test [11], in test [12], in test [13], in test [14] and in test [15]. In addition, the AC50 in [3] was 60.8 µM (active); in test [9], 50 µM (active); in test [10], 50 µM (active).
Consider `CCOP(=O)(OCC)Oc1nc(Cl)c(Cl)cc1Cl`, for which the AC50 is 80.7 µM (active) in [1]; 91.1 µM (active) in [16]; 79.3 µM (active) in [2]; 73.5 µM (active) in test [3]; 80.5 µM (active) in test [8]; 79.2 µM (active) in test [9]. Besides, the AC50 was 76.4 µM (active) in test [10] and 74.9 µM (active) in test [13]. Also, the call in test [4], in test [5], in test [6], in test [7], in test [11] and in [14] was inactive. The call in [15] was inactive.
Turning to `COc1cc(OC)nc(NC(=O)NS(=O)(=O)c2ncccc2OCC(F)(F)F)n1`, the molecule was called inactive in test [1], in test [16], in test [2], in [4], in test [5] and in [7]. In addition, the result in test [8], in test [9], in test [10], in [11], in [13] and in test [14] was inactive. For the same molecule, the molecule was classed as inactive in test [15]. The AC50 in test [3] was 21 µM (active); in [6], 50 µM (active).
Turning to `COP(=S)(OC)SCn1nnc2ccccc2c1=O`, the molecule was called inactive in [1], in test [16], in test [2], in [4], in test [17] and in test [6]. Also, the result in test [7], in test [18], in test [19], in test [8], in [9] and in test [10] was inactive. Besides, the result in [13], in test [14] and in test [15] was inactive. In addition, the AC50 in test [3] is 50 µM (active); in test [11], 15.5 µM (active).
